# Data reported in PubChem BioAssay.
# Values without a mark were called inactive. Calls of active or inactive are those of the source. How the calls were made is not given here.
# Legend:
# [1] = biological target: L-lactate dehydrogenase (Plasmodium falciparum (isolate CDC / Honduras)) (UniProt Q27743); assay: PfLDH activity inhibition – cell lysate, 3D7 strain, counter-screen for P. falciparum growth inhibition project (AID 2304);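 further: 0% = vehicle and 100% = reference inhibitor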; conditions: P. falciparum 3D7 crude extract, LDH APAD/NBT absorbance; at 2 µM; stronger effect = higher value
# Sequence of L-lactate dehydrogenase (Plasmodium falciparum (isolate CDC / Honduras)) (Q27743 whole entry, looked up): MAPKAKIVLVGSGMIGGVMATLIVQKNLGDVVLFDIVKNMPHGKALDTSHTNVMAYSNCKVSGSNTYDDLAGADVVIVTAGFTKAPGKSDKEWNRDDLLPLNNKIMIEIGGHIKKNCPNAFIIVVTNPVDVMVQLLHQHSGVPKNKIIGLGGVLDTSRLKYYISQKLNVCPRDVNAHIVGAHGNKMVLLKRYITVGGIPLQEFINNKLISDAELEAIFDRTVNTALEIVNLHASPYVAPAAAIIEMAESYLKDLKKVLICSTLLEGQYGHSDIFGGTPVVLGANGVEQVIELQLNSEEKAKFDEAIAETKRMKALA
# [2] = inhibition of 3D7 malaria parasite growth – strain 3D7 (AID 2306);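 further: 0% = DMSO wells and 100% = chloroquine plus artemisinin control wells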; conditions: P. falciparum 3D7 erythrocytic growth, LDH absorbance, 72 h; at 2 µM; stronger effect = higher value
structure (smiles),measurement,setting,value
COc1cc(Cc2cnc(N)nc2N)cc(OC)c1OC,inhibition,[1],3%
same,growth inhibition,[2],88% (active)
